Source: PubChem BioAssay (NCI)
This is part of a sample that, as a whole, favours compounds with a hit. Of some 79,000 tested, about 15% had one in any assay. Values without a mark were called inactive. Calls of active or inactive are those of the source. No stated cut-off is given here; in the data, active means growth inhibition above about 70%; inactive means the rest.

What was measured:
[1] = NCI Yeast Anticancer Drug Screen. Data for the rad50 strain (AID 155);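 further: 0% = growth of vehicle-only cultures of the same strain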; details: S. cerevisiae rad50 strain growth inhibition; at 50.0 µM; hits give high values
Summary of the method: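 A DNA repair-deficient yeast mutant serves as the test organism; compound-induced growth inhibition is calculated against vehicle-treated cells.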

[2] = NCI Yeast Anticancer Drug Screen. Data for the mec2-1 strain (AID 157); details: S. cerevisiae mec2-1 strain, at 50.0 µM, hits give high values
Summary of the method: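 Compounds were applied to mec2-1 yeast cells. Their growth was then compared with that of vehicle-treated cultures to give growth inhibition.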

[3] = NCI Yeast Anticancer Drug Screen. Data for the sgs1 mgt1 strain (AID 161);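 further: 0% = growth of cultures given vehicle only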; details: S. cerevisiae sgs1 mgt1 strain, at 50.0 µM, hits give high values
Summary of the method: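 Compounds are added to genetically altered yeast, and growth is compared with cultures given vehicle alone to give percent inhibition.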

[4] = NCI Yeast Anticancer Drug Screen. Data for the cln2 rad14 strain (AID 165);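 further: 0% = growth equal to vehicle treated cultures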; details: S. cerevisiae cln2 rad14 strain, at 50.0 µM, hits give high values
Summary of the method: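 Strain: cln2 rad14 yeast, altered in cell cycle control and DNA damage repair. Read-out: growth inhibition vs vehicle.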

[5] = NCI Yeast Anticancer Drug Screen. Data for the bub3 strain (AID 167); details: S. cerevisiae bub3 mutant strain, at 50.0 µM, hits give high values
Summary of the method: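 Inhibition values come from growth of compound-treated mutant yeast normalised to vehicle-treated controls.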

[6] = NCI Yeast Anticancer Drug Screen. Data for the mlh1 rad18 strain (AID 175); details: S. cerevisiae mlh1 rad18 strain growth inhibition; at 50.0 µM; hits give high values
Summary of the method: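 A repair-deficient yeast strain is exposed to test compound, and growth is scored relative to vehicle-treated controls.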

| Structure (SMILES) | growth inhibition [1] | growth inhibition [2] | growth inhibition [3] | growth inhibition [4] | growth inhibition [5] | growth inhibition [6] |
| --- | --- | --- | --- | --- | --- | --- |
| COc1cccc(N2CCNCC2)c1 | -5.2% | -12.6% | 12.4% | 4.2% | -6.6% | 25.1% |
| CCC(CN)c1ccccc1 (configuration not stated) | 13.6% | -0.85% | 2.75% | 0.65% | -14.4% | -9.4% |
| CCCCCCCCCNP(=O)(OCc1ccccc1)N(CCCl)CCCl (configuration not stated) | 55.5% | 37.2% | 40.2% | 34.8% | -0.4% | 26.4% |
| O=C(/C=C/c1ccccc1)CCC1C(=O)NC(=S)NC1=O | -4.05% | 3.35% | 27.2% | 0.4% | -17.1% | -34.5% |
| CCCC(=O)[O-].CCCC(=O)[O-].NCCN.NCCN.[Co+3].[O-][Cl+3]([O-])([O-])[O-] | -18.5% | 19.1% | -5.1% | 23% | -0.45% | -1.75% |
| O=C(O)c1c(Cl)n(Cc2cc(Cl)ccc2Cl)c2ccccc12 | 4.5% | 14.3% | 19.9% | 19.9% | 11.3% | 22.2% |
| CCOC(CCCN1CCC2(CC1)C(=O)N(C)CN2c1ccccc1)(OCC)c1ccc(F)cc1 | 8.45% | 20.8% | 16.4% | 2.3% | 30.2% | 25.2% |
| CC(C)OP(=O)(OC(C)C)C(N(C)C)P(=O)(OC(C)C)OC(C)C.[Cl][Sn]([Cl])([Cl])[c]1ccccc1 | -10.9% | -10.2% | 2.1% | 28.8% | 7.85% | 1.5% |
| CCC1(CC)C(=O)NC(=O)[N]([Sn]([CH3])([CH3])[N]2C(=O)NC(=O)C(CC)(CC)C2=O)C1=O | -17.3% | -3.7% | 7.05% | -19.4% | -1.3% | -26.1% |
| CC/C(=C(/CC)c1ccc(OP(=O)(Cl)N(CCCl)CCCl)cc1)c1ccc(OP(=O)(Cl)N(CCCl)CCCl)cc1 (configuration not stated) | -2.35% | -18% | -8.3% | -1.9% | -2.45% | 37.5% |
| Cc1cc(F)ccc1[As](=O)(O)O | -0.55% | -1.95% | -3.25% | -17.9% | 5% | 3.25% |
| CC(C)=CCN=C(N)N | -9.15% | -51.1% | -17.3% | -8% | -37.1% | -28.7% |
| [N-]=[N+]=Nc1ccnc2cc(Cl)ccc12 | -29.9% | -5.55% | -9.05% | -68% | -5.45% | -10.7% |
| O=C(COc1cccc(Cl)c1)NCc1ccccc1NC(=O)c1ccc(S(=O)(=O)F)cc1 | 95.2% (active) | 84.3% (active) | 95.2% (active) | 89.9% (active) | 90.5% (active) | 95.8% (active) |
| O=C(O)C(CP(=O)(O)O)=C(Cl)Cl | -21.4% | 12.3% | -13.9% | -8.95% | -6.15% | -9.75% |
| OCCCN=Cc1ccccc1O.OCCCN=Cc1ccccc1O.[Cu] | 38% | -9.5% | 22.2% | -32.1% | 0.35% | 15.6% |
| COc1ccc2c(C3(O)CCNCC3)c[nH]c2c1 | 0.1% | -1.3% | -3.7% | 2.75% | -3.7% | 3.8% |
| C=CC(=O)OC(C)C | 21.6% | 11.2% | 2.35% | -1.7% | 33.8% | 15.8% |
| Nc1ncn[nH]1 | -5.05% | 11.7% | -7.75% | 7.9% | 18.6% | -3.25% |

| Structure (SMILES) | growth inhibition [1] | growth inhibition [2] | growth inhibition [3] | growth inhibition [4] | growth inhibition [5] | growth inhibition [6] |
| --- | --- | --- | --- | --- | --- | --- |
| OC(CN1CC1)C(O)CN1CC1 (configuration not stated) | -16.4% | -26.2% | -34% | 8.15% | -44.8% | -14.2% |
| N#Cc1ccc(/C=C/C(=O)O)cc1 | 17.2% | -10.4% | -9.15% | -60.2% | -9.9% | -4.3% |
| CSCCC(N)C(=O)O.[Pb] (configuration not stated) | -17.9% | -10.3% | 13.1% | -40.4% | -12.4% | -20.2% |
| COc1ccc(CC(N)c2ccc(OC)cc2)cc1 (configuration not stated) | -50% | 0.8% | -40% | -24.8% | -11.3% | -2.4% |
| NC1CCCC[C@H]1N.N[C@@H]1CCCC[C@@H]1N.O=C(P(=O)([O-])[O-])P(=O)([O-])[O-].[Pt+4].[Pt+4] | 20.2% | 3.85% | -13.7% | 2.7% | -6.6% | 10.3% |
| Cc1ccc(NN=O)nc1 | -13.9% | 3.15% | -3.9% | 15.2% | -10.6% | -13.8% |
| CC(C)CC(C)(C)COP(=S)(OCC(C)(C)CC(C)C)OCC(C)(C)CC(C)C | 13.6% | -15% | 0.8% | -37% | -8.75% | 10.6% |
| CCOC(=O)CNCCC1(CC)C(=O)NC(=O)NC1=O | -0.55% | -8.2% | 2.15% | -37.2% | -0.6% | -12.8% |
| CCCC[C@H]1C(=O)O[C@H](C)[C@H](NC(=O)c2cccc(NC=O)c2O)C(=O)O[C@@H](C)[C@@H]1OC(=O)CC(C)C | 18.4% | 12.5% | 30.9% | 16.4% | 13.6% | 44.2% |
| COC[C@H]1OC(=O)c2coc3c2[C@@]1(C)C1=C(C3=O)[C@@H]2CCC(=O)[C@@]2(C)C[C@H]1OC(C)=O | 92.3% (active) | 93.3% (active) | 89.4% (active) | 89.1% (active) | 86.1% (active) | 88.8% (active) |
| O=P(OCCCl)(OCCCl)OCCCl | -12.1% | -19.4% | -19.2% | -54.6% | 0.15% | -5% |
| O=NN1CCN(N=O)CC1 | 4.9% | -0.6% | 6.3% | 8.95% | -0.6% | 28.1% |
| O=NN(c1ccccc1)c1ccccc1 | 12.2% | 9.8% | -8.6% | -22.3% | -10.1% | 34.5% |
| O=C(O)CC(=O)O.[NH-]C1CCCCC1[NH-].[Pt+2] (configuration not stated) | 23.7% | 4.35% | 21.4% | 30.4% | 21.4% | 13.8% |
| c1cc[c]([Hg][S]c2nc3ccccc3s2)cc1 | -22.4% | -7.1% | -6.05% | -37.3% | -5.15% | -5.1% |
| COc1cc(/C=C(\C)[N+](=O)[O-])cc(OC)c1 | 18.9% | 16.1% | 34% | 58.2% | 64.7% | 86.3% (active) |
| CCOC(=O)CN(Cc1ccccc1)Cc1c(C(=O)c2ccccc2)c2ccccc2n1C(=O)c1ccccc1 | 3.75% | -11.8% | -10.9% | -75.2% | -16.6% | -18.6% |
| c1ccc(CC[N+]23CC[N+](CCc4ccccc4)(CC2)C3)cc1 | 27.9% | 3.2% | 1.4% | -25.6% | 4.5% | 16% |
